Measured values: the supplement of paper PMC13380429

Test system: Vero E6 infected with SARS-CoV-2
Test: inhibition of SARS-CoV-2 cytopathic effect; higher = more antiviral protection, active = above 15
Settings: 48 h

Measured: inhibition of SARS-CoV-2 cytopathic effect

CC(C)(C)CC(C)(C)c1ccc(O)c(Cc2ccc(Cl)cc2Cl)c1 [clofoctol]
inactive: 1 nM 3.11% | 8.33 nM 0.06% | 100 nM 2.41% | 833.33 nM 3.05% | 10000 nM -0.97%

CC(C)(C)NC(=O)N[C@H](C(=O)N1C[C@H]2[C@@H]([C@H]1C(=O)NC(CC1CCC1)C(=O)C(N)=O)C2(C)C)C(C)(C)C (stereo not given in full) [boceprevir]
inactive: 1 nM 0.88% | 8.33 nM -0.31% | 100 nM -1.61% | 833.33 nM -1.89% | 10000 nM 1.17%

Cc1cc(C(C#N)c2ccc(Cl)cc2)c(Cl)cc1NC(=O)c1cc(I)cc(I)c1O (stereo not given) [closantel]
inactive: 1 nM 0.26% | 8.33 nM 1.55% | 100 nM 1.07% | 833.33 nM 3.04% | 10000 nM 5.87%

COc1ccc(NS(=O)(=O)c2ccc(I)cc2)cc1N1CCN(C)CC1
inactive: 1 nM 0.59% | 8.33 nM -5.4% | 100 nM 0.99% | 833.33 nM 0.95% | 10000 nM -1.3%

C=C1/C(=C\C=C2/CCC[C@]3(C)[C@@H]([C@H](C)/C=C/[C@H](C)C(C)(C)O)CC[C@@H]23)C[C@@H](O)C[C@@H]1O [ercalcitriol]
inactive: 1 nM -1.77% | 8.33 nM 0.83% | 100 nM -0.6% | 833.33 nM 2.88% | 10000 nM 3.34%

Nc1ccc2ncnc(NCCc3ccc(Oc4ccccc4)cc3)c2c1
inactive: 1 nM -1.24% | 8.33 nM 1.54% | 100 nM -1.53% | 833.33 nM 0.25% | 10000 nM -4.62%
